Sampled rows, rich in hits. Any-hit rate of the full collection: about 21%.
TDP1 cell CPT – DT40-hTDP1 cell growth loss with CPT; chicken DT40 Tdp1-/-;hTDP1 cells + 20 nM CPT, ATP luminescence, 48 h; Potency, µM (series often up to 46.2 µM), for the others: at the top dose activity change, negative = growth inhibition, hits mostly inhibitors; 420,000 tested, 12% active; AID 686979; also: potency is read from the fitted curve at half-maximal effect; nearly all actives have a fitted effect of over 55% in size
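Chicken DT40 Tdp1-/- cells stably complemented with human TDP1 were seeded at 400 cells/well in medium containing 20 nM camptothecin, exposed to pin-transferred compounds, and grown at 37 °C for at least 48 hr. Viability was read as ATP luminescence.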
TDP1 cell noCPT – qHTS for Inhibitors of human tyrosyl-DNA phosphodiesterase 1 (TDP1): qHTS in cells in absence of CPT | DT40 Tdp1-/- hTDP1 cells, no CPT, ATP luminescence, 48 h | Potency, µM (top dose mostly 46.2 µM), for the others: at the highest dose activity change, negative = growth inhibition, most hits filed as inhibitors | 420,000 tested, 15% active | AID 686978, 2013; also: potency is read from the fitted curve at half-maximal effect; nearly all actives have a fitted effect of over 55% in size
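Growth kinetics read by CellTiter-Glo luminescence after ≥48 hr at 37 °C. Cells: DT40 Tdp1-/- stably carrying human TDP1, 400 per well, compound exposure in the absence of CPT (DMSO vehicle).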
Gal4-VP16 FLuc – Gal4-VP16 reporter inhibition counter-screen; Drosophila S2 Gal4-VP16 UAS-luciferase, luminescence, 20 h; Potency, µM (top dose mostly 53.6 µM), inactives show at the top dose activity, negative = inhibition, hits mostly inhibitors; 310,000 tested, 3.5% active;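 also: Gal4-VP16 expression switched on by copper sulfate through the metallothionein promoter; potency is read from the fitted curve at half-maximal effect; nearly all actives have a fitted effect of over 50% in size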
IL1B secr inh – inhibitors of inflammasome signaling (IL-1 beta secretion); THP-1 LPS/ATP IL-1B secretion, AlphaLISA, 16 h; active compounds read low; 360,000 tested, 4.7% active; activity change, % at 57.5 µM; AID 743279; in the data active = activity change below about -50%; inconclusive = mostly about -30% to -49%
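THP-1 cells pretreated 1 hr with compounds (up to 57.5 uM final), then stimulated with LPS (250 ng/mL final) plus ATP (1.25 mM final); secreted IL-1B measured by AlphaLISA after 16 hr, decreased signal indicating inhibition.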
ELG1 repair inh – ELG1-dependent DNA repair inhibition; HEK293T ELG1-luciferase reporter, luminescence, 16 h; DNA damage induced by 5-fluorouridine; 330,000 tested, 2.3% active; Potency, µM (titrated, usually from 46.1 µM), inactives show at the highest dose activity change, negative = inhibition, actives largely listed as inhibitors; also: potency is read from the fitted curve at half-maximal effect; nearly all actives have a fitted effect of over 55% in size
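HEK293T cells expressing luciferase-tagged ELG1 (2,000/well) received 5-Fluorouridine plus compound or DMSO for 16 hr at 37 °C. Luciferase was read by ONE-Glo luminescence after 30 min at room temperature.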
RORgamma inh – ROR gamma (mouse) transcription inhibition; Drosophila S2 Gal4-RORgamma UAS-luciferase reporter, 20 h; 310,000 tested, 5.4% active; Potency, µM (series often up to 53.6 µM), inactives show at the highest dose activity change, negative = inhibition, hits mostly inhibitors; P51450; also: potency is read from the fitted curve at half-maximal effect; nearly all actives have a fitted effect of over 60% in size
Target sequence (P51450 whole entry, looked up, the tested form may be a part): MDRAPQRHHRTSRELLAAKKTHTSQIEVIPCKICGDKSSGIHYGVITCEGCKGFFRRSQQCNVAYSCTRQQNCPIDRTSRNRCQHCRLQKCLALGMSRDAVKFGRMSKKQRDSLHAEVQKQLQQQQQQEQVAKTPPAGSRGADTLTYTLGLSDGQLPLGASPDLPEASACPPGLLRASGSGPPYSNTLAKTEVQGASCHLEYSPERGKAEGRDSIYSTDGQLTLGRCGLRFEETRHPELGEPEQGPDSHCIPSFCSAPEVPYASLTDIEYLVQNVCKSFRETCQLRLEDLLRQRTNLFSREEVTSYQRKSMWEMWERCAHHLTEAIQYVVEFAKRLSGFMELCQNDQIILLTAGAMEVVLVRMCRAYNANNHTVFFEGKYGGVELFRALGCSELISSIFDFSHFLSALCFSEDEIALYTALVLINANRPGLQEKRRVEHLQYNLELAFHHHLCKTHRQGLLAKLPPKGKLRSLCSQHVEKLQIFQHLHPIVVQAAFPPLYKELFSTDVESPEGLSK
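Schneider cells (Drosophila), stable Gal4 DBD–ROR gamma + UAS-luc; 1 hr cmpd preincubation; Cu2+ induction 700 uM final; 20 hr ambient; luminescence.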
An asterisk follows results filed as active; ? = inconclusive; / = not tested or not shown; [ ] = another dose, or the depositor's remark. Unless noted, calls follow the shape of the dose curve; as a rule, active = well fitted curve in the direction sought with a large enough effect; inconclusive = small, poorly fitted or top-dose-only effect, or another doubt; inactive = no such curve, though single readings can be large; an effect the other way counts as inactive or inconclusive. % is scaled to controls: 0 for no effect and ±100 for the full control effect.

SMILES | TDP1 cell CPT | TDP1 cell noCPT | Gal4-VP16 FLuc | IL1B secr inh | ELG1 repair inh | RORgamma inh
COc1ccc(S(=O)(=O)Nc2cccc3c2O[C@H](CN(C)Cc2ccc(Cl)c(Cl)c2)[C@@H](C)CN([C@H](C)CO)C3=O)cc1 | 21µM* | 18µM* | / | -56* | -1% | /
O=C(Nc1cccc([N+](=O)[O-])c1)Nc1cccc([N+](=O)[O-])c1 | 4.6µM* | 2.9µM* | -1% | -57* | ? | 32%
COc1ccccc1N(C)S(=O)(=O)c1ccc(C(=O)N2CCCC(C(F)(F)F)C2)cc1 (stereo unspecified) | ? | 18µM* | / | 12 | -24% | /
CC(C)(C)c1ccc(OCCn2c(CCNC(=O)C3CCCCC3)nc3ccccc32)cc1 | 11µM* | 3.2µM* | / | / | / | /
O=C(NC(=S)Nc1ccccc1N1CCOCC1)c1ccc(-c2cccc(Cl)c2)o1 | ? | ? | 5.6µM* | 4 | ? | 2.5µM*
Cc1cccc2nc(C(=O)Nc3cccc(C(=O)NC4CC4)c3)cn12 | 13µM* | ? | / | -18 | ? | /
Cc1cccc(-n2cnc3c(sc4nc(N5CCOCC5)c5c(c43)CCCC5)c2=O)c1 | ? | 21µM* | 0% | ? | ? | 3%
FC(F)(F)c1cccc(-c2cc3nc(NC4CCCCC4)ccn3n2)c1 | 21µM* | ? | / | -23 | / | /
CCN(C(=O)COC(=O)c1ccccc1NCCO)C1CCS(=O)(=O)C1 (stereo unspecified) | 17% | -7% | / | 0 | 19% | /
Cc1cccc(N(C(=O)c2snc(C(N)=O)c2N)C(C)C(=O)NCC2CCCO2)c1 (stereo unspecified) | -2% | -22% | -4% | ? | 9% | 2%
C#CCNC(=O)C1=C[C@@H](C)[C@H](CCCO)[C@@H](OCC)O1 | ? | 10% | / | 13 | / | /
CNC(=S)N(Cc1ccc2c(c1)OCO2)C1CC(=O)N(c2ccc(F)cc2)C1=O (stereo unspecified) | ? | 21µM* | 6% | 25 | -12% | 2%
COC(=O)c1ccc(N2C(=O)CC(SCC(=O)Nc3ccc(OC)cc3)C2=O)cc1 (stereo unspecified) | 15µM* | 5.2µM* | -14% | 5 | 12% | -35%
NC(=O)c1ccccc1NC(=S)NC(=O)c1ccc(Br)o1 | ? | -15% | 17% | 0 | ? | -28%
COc1ccc(C2NC(=O)NC(C)=C2C(=O)Nc2cc(C)cc(C)c2)c(OC)c1 (stereo unspecified) | -19% | -1% | / | / | / | /
Cc1ccc(S(=O)(=O)N2CCN(c3nc(-c4ccc(CN5CCNCC5)s4)nc4ccccc34)CC2)cc1 | ? | 22µM* | / | / | / | /
S=C(NC1CC1)N1CCN(C(=S)NC2CC2)CC1 | -16% | 24% | -13% | 20 | ? | -8%
Cc1cc(NS(=O)(=O)c2ccc3nc(-c4ccccc4)[nH]c3c2)ccc1Br | ? | 15µM* | / | / | / | /
CCN(CC)S(=O)(=O)c1ccc(-c2nnc(SCC(=O)c3ccc(OC)cc3)o2)cc1 | -20% | -22% | -7% | 20 | ? | 6%
C(=Nc1cnc2ccccc2c1)c1ccncc1 | -3% | -10% | / | / | / | /
O=[N+]([O-])c1cc([N+](=O)[O-])c(N2CCOCC2)cc1NCc1ccccc1 | 8.2µM* | 18µM* | 2%[0.365 µM] | 28 | -7% | 2%
O=C(NC1CC1)c1nc(Cn2cc([N+](=O)[O-])cn2)no1 | -9% | -26% | -1% | 21 | ? | -16%
O=C(N/N=C/c1ccc(Cl)cc1)Nc1ccccc1 | ? | 8.2µM* | -18% | -16 | ? | 21%

Source: PubChem BioAssay (National Center for Advancing Translational Sciences (NCATS))
